Test results reported in PubChem BioAssay (NCATS).
“And” between values parts separate entries of the source, which are not always exact repeats. Equal entries are not always repeated. Records with an inconclusive call do not appear. Entries that show only a call come without a potency. The source made the active and inactive calls. The call rests on the fitted dose curve; in most records, active means well fitted curve in the direction sought with a large enough effect; inconclusive means small, poorly fitted or top-dose-only effect, or another doubt; inactive means no such curve, though single readings can be large; an effect the other way counts as inactive or inconclusive.

Assay: Primary qHTS for inhibitors of nuclear receptor binding SET domain protein 2 (NSD2) in an isogenic RCH-ACV NSD2 p.E1099K mutant (9B) (AID 1645876)
Conditions: RCH-ACV NSD2 E1099K (9B) viability, CellTiter-Glo, 72 h; series mostly up to 44.9 µM
Further: nearly all actives have a fitted effect of over 70% in size.
Potency means the concentration at half of the fitted maximal effect.

Row | Structure (SMILES) | Potency
1 | O=C(NN1CCCC1)NS(=O)(=O)c1ccc(Cl)cc1 | inactive
2 | O=C(O)c1ccccc1S | inactive
3 | CCN1CCN(c2cc(-c3ccc(F)cc3)c3c(n2)CCCCCC3)CC1 | inactive
4 | Oc1ccccc1 | inactive
5 | O=C1NCCN1CCN1CCC(c2cn(-c3ccc(F)cc3)c3ccc(Cl)cc23)CC1 | 3.76 µM (active)
6 | CCCCC(O)/C=C(C)/C=C/C=C/C(=O)N1CCCC1=O (centres undefined) | inactive
7 | Cc1nc(C2CCCCC2)c(-c2ccc(S(N)(=O)=O)c(F)c2)o1 | 11.9 µM (active)
8 | CCN(CC)CCOc1ccc(/C(=C(\Cl)c2ccccc2)c2ccccc2)cc1 | 15 µM (active) and 8.33 µM (active)
9 | O=S(=O)(O)c1ccc2nc(-c3ccccc3)[nH]c2c1 | inactive
10 | CN(CC1(C)CCCO1)S(=O)(=O)c1ccc(Cl)c(S(N)(=O)=O)c1 (centres undefined) | inactive
11 | COC(=O)/C=C\C(=O)OC | inactive
12 | [O-][n+]1cccc(/C(Cl)=N/OC[C@@H](O)CN2CCCCC2)c1 | inactive
13 | CCCCCC1Nc2cc(C(F)(F)F)c(S(N)(=O)=O)cc2S(=O)(=O)N1 (centres undefined) | inactive
14 | COc1ccc(-n2nc(CCC(=O)N(C)O)cc2-c2ccc(Cl)cc2)cc1 | 8.41 µM (active)
15 | Cc1cc(O)c2c(O)c3c(O)cccc3cc2c1 | inactive
16 | CC(C)=CCC/C(C)=C/CC/C(C)=C/CCC(=O)OC/C=C(\C)CCC=C(C)C | inactive
17 | O=C(CCCCC(=O)Nc1c(I)cc(I)c(C(=O)O)c1I)Nc1c(I)cc(I)c(C(=O)O)c1I | inactive
18 | CCC(C(=O)NC(=O)NC(C)=O)c1ccccc1 (centres undefined) | inactive
19 | C[C@H]1C[C@H]2[C@@H]3CCC4=CC(=O)C=C[C@]4(C)[C@H]3C(=O)C[C@]2(C)[C@@]1(O)C(=O)CO | inactive
20 | CCOc1c(N2CCOCC2)cnn(C)c1=O | inactive
21 | Cc1ccc(C(=O)C(=O)O)cc1C | inactive
22 | O=C(CO)[C@@H](O)[C@H](O)[C@@H](O)CO | inactive

Assay: Primary qHTS for inhibitors of nuclear receptor binding SET domain protein 2 (NSD2) in an RCH-ACV wild type WT cells (2C) (AID 1645877)
Conditions: RCH-ACV (leukaemia line) NSD2 WT (2C) viability, CellTiter-Glo, 72 h; series mostly up to 44.9 µM

Row | Structure (SMILES) | Potency
23 | CC(=O)Nc1ccn(C2COC(COC(=O)c3ccccc3)O2)c(=O)n1 (centres undefined) | 5.31 µM (active)
24 | COc1cc(C(=O)OC(COCCC(C)C)CN2CCOCC2)cc(OC)c1OC (centres undefined) | inactive
25 | C[C@@H]1C[C@H]2[C@@H]3CCC4=CC(=O)C=C[C@]4(C)[C@@]3(F)[C@@H](O)C[C@]2(C)[C@@]1(O)C(=O)COC(=O)c1ccncc1 | inactive
26 | Cc1c(F)cc2c(=O)c(C(=O)O)cn3c2c1CCC3C (centres undefined) | inactive
27 | Cc1oc(=O)oc1COC(=O)[C@@H]1N2C(=O)[C@@H](NC(=O)[C@H](N)c3ccccc3)[C@H]2SC1(C)C | inactive
28 | COC(=O)C1=C(C)NC(C)=C(C(=O)OCCc2ccc(N3CCN(C(c4ccccc4)c4ccccc4)CC3)cc2)C1c1cccc([N+](=O)[O-])c1 (centres undefined) | inactive
29 | CN(C)CCCOC1(Cc2ccccc2)CCCCCC1 | inactive
30 | CC(=O)Nc1ccc(S(=O)(=O)Nc2cc(C)on2)cc1 | inactive
31 | NC(=O)C1(N2CCCCC2)CCN(CCCN2c3ccccc3CCc3ccc(Cl)cc32)CC1 | 8.41 µM (active)
32 | O=C(CCOCCOCCOCCOCCC(=O)Nc1c(I)cc(I)c(C(=O)O)c1I)Nc1c(I)cc(I)c(C(=O)O)c1I | inactive
33 | CN1CC(=O)N2[C@H](c3ccc4c(c3)OCO4)c3[nH]c4ccccc4c3C[C@@H]2C1=O | inactive
34 | Cn1cc(S(C)=O)c(=O)c2ccc(F)cc21 (centres undefined) | inactive
35 | CC(=O)N(c1onc(C)c1C)S(=O)(=O)c1ccc(N)cc1 | inactive
36 | CCOC(=O)NNc1nncc2ccccc12 | inactive
37 | Cc1ccccc1C(=O)N1CC/C(=N\OS(=O)(=O)O)c2ccc(Cl)cc21 | inactive
38 | O=C(NN1CCCC1)NS(=O)(=O)c1ccc(Cl)cc1 | inactive
39 | O=C(O)c1ccccc1S | inactive
40 | CCN1CCN(c2cc(-c3ccc(F)cc3)c3c(n2)CCCCCC3)CC1 | inactive
41 | Oc1ccccc1 | inactive

Row | Structure (SMILES) | Potency
42 | O=C1NCCN1CCN1CCC(c2cn(-c3ccc(F)cc3)c3ccc(Cl)cc23)CC1 | 2.11 µM (active)
43 | CCCCC(O)/C=C(C)/C=C/C=C/C(=O)N1CCCC1=O (centres undefined) | inactive
44 | Cc1nc(C2CCCCC2)c(-c2ccc(S(N)(=O)=O)c(F)c2)o1 | 13.3 µM (active)
45 | CCN(CC)CCOc1ccc(/C(=C(\Cl)c2ccccc2)c2ccccc2)cc1 | 11.9 µM (active) and 5.25 µM (active)
46 | O=S(=O)(O)c1ccc2nc(-c3ccccc3)[nH]c2c1 | inactive
47 | CN(CC1(C)CCCO1)S(=O)(=O)c1ccc(Cl)c(S(N)(=O)=O)c1 (centres undefined) | inactive
48 | COC(=O)/C=C\C(=O)OC | inactive
49 | [O-][n+]1cccc(/C(Cl)=N/OC[C@@H](O)CN2CCCCC2)c1 | inactive
50 | CCCCCC1Nc2cc(C(F)(F)F)c(S(N)(=O)=O)cc2S(=O)(=O)N1 (centres undefined) | inactive
51 | COc1ccc(-n2nc(CCC(=O)N(C)O)cc2-c2ccc(Cl)cc2)cc1 | 7.5 µM (active)
52 | Cc1cc(O)c2c(O)c3c(O)cccc3cc2c1 | inactive
53 | CC(C)=CCC/C(C)=C/CC/C(C)=C/CCC(=O)OC/C=C(\C)CCC=C(C)C | inactive
54 | O=C(CCCCC(=O)Nc1c(I)cc(I)c(C(=O)O)c1I)Nc1c(I)cc(I)c(C(=O)O)c1I | inactive
55 | CCC(C(=O)NC(=O)NC(C)=O)c1ccccc1 (centres undefined) | inactive
56 | C[C@H]1C[C@H]2[C@@H]3CCC4=CC(=O)C=C[C@]4(C)[C@H]3C(=O)C[C@]2(C)[C@@]1(O)C(=O)CO | inactive
57 | CCOc1c(N2CCOCC2)cnn(C)c1=O | inactive
58 | Cc1ccc(C(=O)C(=O)O)cc1C | inactive
59 | O=C(CO)[C@@H](O)[C@H](O)[C@@H](O)CO | inactive
